Source: PubChem BioAssay (Tox21)
Records with an inconclusive call do not appear. Where a call stands in place of a potency, no number is given. Calls of active or inactive are those of the source. Calls follow the shape of the dose curve; as a rule, active = well fitted cell-killing curve with a large enough effect in the repeat runs; inconclusive = weak or mixed curves, or effect the other way; inactive = flat fitted curve, though single readings scatter.

assay: cAMP Responsive Elements (CRE) small molecule antagonists, cell-based qHTS assay: qHTS cell viability counter screen (AID 2060913); conditions: CRE-bla HEK293T viability, CellTiter-Glo luminescence, 5 h; series mostly up to 92.4 µM; also: nearly all actives have a fitted effect of over 40% in size
Summary of the method: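 Cytotoxicity counter screen multiplexed with the CRE-bla antagonist read: HEK293T cells in DMEM with dialyzed FBS and 25 mM HEPES were treated 3 hrs under 0.25 uM final NKH477, then viability measured by CellTiter-Glo luminescence.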

Row | SMILES | Potency | viability change, negative = cytotoxic
1 | C/C=C(\C)C(C)=O | inactive | 
2 | CCCCCCCCCCCCN1CCCCCC1=O | inactive | 
3 | O=C(N/N=C/c1ccccc1O)c1ccncc1 | inactive | 
4 | Cc1cc(C)c(O)c(C(C)(C)C)c1 | inactive | 
5 | NNCCc1ccccc1 | inactive | 
6 | CC(CCO)CC(C)(C)C (stereo not drawn) | inactive | 
7 | CCn1cc(C(=O)O)c(=O)c2cc(F)c(N3CCN(C)CC3)cc21 |  | 3.1% [at 18.9 µM] (inactive)
8 | CCCCOc1cc(C(=O)NCCN(CC)CC)c2ccccc2n1 | inactive | 
9 | C=CC(=O)OCCOC(=O)CCC(=O)O | inactive | 
10 | CCOc1ccc(O)cc1 | inactive | 
11 | CN1CCN(CC(=O)N2c3ccccc3C(=O)Nc3cccnc32)CC1 |  | 8.13% [at 8.39 µM] (inactive)
12 | CCOc1ccccc1OCC | inactive | 
13 | O=Cc1cccc([N+](=O)[O-])c1 | inactive | 
14 | O=C1C=CCCC1 | inactive | 
15 | O=C1NC(=O)C(c2ccccc2)(c2ccccc2)N1 | inactive | 
16 | C[Si](O[Si](C)(C)C)O[Si](C)(C)C | inactive | 
17 | CCCCCCOC(=O)CC(CC(=O)OCCCCCC)(OC(=O)CCC)C(=O)OCCCCCC | inactive | 
18 | COC(=O)CC(=O)C(C)(C)C | inactive | 
19 | CCN[C@H]1C[C@H](C)S(=O)(=O)c2sc(S(N)(=O)=O)cc21 | inactive | 
20 | ON=C1CCCCC1 | inactive | 
21 | CS(C)=O | inactive | 
22 | COc1cc([C@H]2Oc3cc([C@H]4Oc5cc(O)cc(O)c5C(=O)[C@@H]4O)ccc3O[C@@H]2CO)ccc1O | inactive | 
23 | CCN(Cc1cccnc1)C(=O)c1cccc(Cl)c1[C@]1(C)C(=O)N(Cc2ccc(OC)cc2OC)c2ccc(Cl)cc21 | inactive | 
